Screening data (PubChem)
FLuc inh-1: Firefly luciferase inhibition profiling of diverse chemical library using quantitative high-throughput screening. Luciferin 4-monooxygenase (Photinus pyralis), P08659. purified P. pyralis luciferase, luminescence, biochemical. Potency, µM (titrated, usually from 115 µM), actives largely listed as inhibitors. 2.5% of 76,000 active. AID 1347043, 2019; note: % is set by controls: 0 for no effect and ±100 for the full control effect; nearly all actives have a fitted effect of over 65% in size
Target sequence (P08659 whole entry, looked up): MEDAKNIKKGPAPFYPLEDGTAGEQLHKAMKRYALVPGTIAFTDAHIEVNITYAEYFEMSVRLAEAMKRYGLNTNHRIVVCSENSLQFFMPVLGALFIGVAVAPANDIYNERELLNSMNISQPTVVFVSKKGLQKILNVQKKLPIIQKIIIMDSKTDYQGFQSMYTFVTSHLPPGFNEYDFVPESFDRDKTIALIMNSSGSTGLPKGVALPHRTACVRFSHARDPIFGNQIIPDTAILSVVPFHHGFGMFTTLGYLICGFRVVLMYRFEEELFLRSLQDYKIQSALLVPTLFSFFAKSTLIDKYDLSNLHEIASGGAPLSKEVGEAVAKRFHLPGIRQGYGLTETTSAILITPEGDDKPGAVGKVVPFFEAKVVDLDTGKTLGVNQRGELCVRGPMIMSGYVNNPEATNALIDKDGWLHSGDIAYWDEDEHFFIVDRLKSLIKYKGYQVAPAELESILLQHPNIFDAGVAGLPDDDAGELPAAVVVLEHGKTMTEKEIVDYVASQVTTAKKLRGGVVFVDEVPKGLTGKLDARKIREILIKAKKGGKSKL
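Luminescence read by CCD imaging after purified firefly luciferase (10nM final) was added to substrate buffer holding 10uM D-luciferin and 10uM ATP, pH 7.5, pre-dosed with compound.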
NPR1 antag: Natriuretic polypeptide receptor (hNpr1) antagonism - Primary qHTS. Potency, µM (titrated, usually from 46.3 µM), for inactives: top-dose activity change, negative = inhibition, most hits filed as inhibitors. HEK293 hNpr1 GloSensor cGMP, ANP-stimulated luminescence. AID 1347048, 2019. 1.6% of 76,000 active; calls by dose curve; note: % is set by controls: 0 for no effect and ±100 for the full control effect; nearly all actives have a fitted effect of over 60% in size
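Compound pre-incubated 30 min at room temperature on GloSensor-loaded HEK293 cells stably carrying hNpr1 and the pGS-40F cGMP biosensor. Stimulation uses hNppA at 0.1 nM final; luminescence is taken at baseline and 20 min post-agonist.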
NIH3T3 tox: Cytotoxic Profiling in NIH 3T3 Cell Line of Diverse Libraries Using Quantitative High-Throughput Screening | NIH 3T3 viability, CellTiter-Glo ATP luminescence, 48-72 h | Potency, µM (highest dose often 96.7 µM), inactives show at the highest dose activity change, negative = cytotoxicity, most hits filed as inhibitors | 4.3% of 94,000 active | AID 1345082, 2018; note: % is set by controls: 0 for no effect and ±100 for the full control effect; nearly all actives have a fitted effect of over 55% in size
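NIH 3T3 cells at 400 cells/well received 23 nL of compound by pintool and were incubated 48 or 72 h at 37 °C. Viability was read as ATP-coupled CellTiter-Glo luminescence.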
HEK cytotox: Cytotoxic Profiling in HEK 293 Cell Line of Diverse Libraries Using Quantitative High-Throughput Screening; HEK 293 viability, ATP luminescence (CellTiter-Glo), 48-72 h; Potency, µM (doses to about 115 µM), for the others: at the top dose activity change, negative = cytotoxicity, hits mostly inhibitors; 6.6% of 94,000 active; note: % is set by controls: 0 for no effect and ±100 for the full control effect; nearly all actives have a fitted effect of over 60% in size
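Pintool-delivered compounds were incubated with HEK 293 cells (250 cells/well) at 37 degree Celsius for 48 or 72 hr. ATP-dependent luminescence (CellTiter-Glo) then reported remaining viable cells.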
FLuc SDR -ATP: Firefly luciferase (FLuc-C-HiBiT) SDR gain of signal screen - without ATP | Purified FLuc-C-HiBiT, Nano-Glo HiBiT luminescence, no ATP | AID 1963318, 2024 | shares compounds with FLuc inh-1 | 7.8% of 1,300 active | Potency, µM (doses to about 32.7 µM), inactives show at the highest dose activation (signal gain), most hits filed as activators; note: nearly all actives have a fitted effect of over 55% in size
FLuc SDR ATP: Firefly luciferase (FLuc-C-HiBiT) SDR gain of signal screen - plus ATP; shares compounds with FLuc inh-1; purified FLuc-C-HiBiT + ATP, HiBiT complementation luminescence; Potency, µM (doses to about 32.7 µM), for inactives: at the highest dose activation (gain of signal), usual class: activators; 8.7% of 1,300 active; AID 1963319, 2024;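 note: signal reports ligand binding via conformational change of the enzyme rather than luciferase catalysis; % of control where 0% means no effect; nearly all actives have a fitted effect of over 55% in size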
FLuc inh-2: Firefly luciferase (FLuc-C-HiBiT) enzymatic inhibition screen - Functional assay; shares compounds with FLuc inh-1; purified FLuc-C-HiBiT enzyme, luciferin luminescence; Potency, µM (series often up to 32.7 µM), for the others: at the top dose activity change, negative = inhibition, usual class: inhibitors; 42% of 1,300 active; AID 1963320, 2024; note: % is set by controls: 0 for no effect and ±100 for the full control effect; nearly all actives have a fitted effect of over 70% in size
Numbers without * were called inactive; i = inactive; u = inconclusive; x = no result shown; [ ] = remark or other dose. This is a sample that favours compounds with a hit; in the whole collection about 11% have one here. Unless noted, calls come from the whole dose curve; as a rule, active = well fitted curve in the direction sought with a large enough effect; inconclusive = small, poorly fitted or top-dose-only effect, or another doubt; inactive = no such curve, though single readings can be large; an effect the other way counts as inactive or inconclusive. Potency is the fitted concentration of half-maximal effect.

SMILES | FLuc inh-1 | NPR1 antag | NIH3T3 tox | HEK cytotox | FLuc SDR -ATP | FLuc SDR ATP | FLuc inh-2
COc1ccc(-c2cn3nc(SCC(=O)Nc4ccccc4F)ccc3n2)cc1 | x | x | x | x | u | 17% | u
Cc1ccc(-n2ncc3c(NC4CCCCC4)ncnc32)cc1Cl | x | x | x | x | 33% | u | 2.8µM*
CCCCCC(=O)N1CCC(=O)N(C)C[C@H]2COc3ccc(C)cc3[C@H]21 | x | x | u | -23% | x | x | x
CN1CCC(NC(=O)C(C)(C)Oc2nn(Cc3ncccn3)c3ccccc23)CC1 | x | x | x | x | 14%[49.3 µM] | 11%[49.3 µM] | 0%[49.3 µM]
Cc1ccc(-c2cc3c(=O)n(CCNC(=O)Cc4cccc(F)c4)ccn3n2)c(C)c1 | 3.5µM* | -27% | u | u | u | u | 5.6µM*
Brc1ccccc1-c1nc(-c2ccccc2)no1 | x | x | x | x | 22% | u | 3.5µM*
COc1ccccc1NC(=O)CN1C(=O)CC(c2ccc(C)c(C)c2)=Nc2ccccc21 | x | x | x | x | 19% | 15% | u
O=C(COC(=O)c1cc(-c2cccs2)nc2ccccc12)c1ccc(Br)cc1 | x | x | x | x | 14% | 8% | -18%
O=C(CC1=CCCCC1)N1CC(c2noc(C3CCCN3CC3CC3)n2)C1 (centres undefined) | i | 7% | -2% | u | x | x | x
CN(C)S(=O)(=O)N1CCCN(Cc2ccncc2)C(c2ccccc2)CC(=O)NCC1 (centres undefined) | i | 0% | -28% | -10% | x | x | x
Cc1ccc(-n2ncc3c(N(C)Cc4ccccc4)ncnc32)cc1 | x | x | x | x | u | u | 1.6µM*
CCCCNC(=O)C1CCN(C(=O)c2ncn3c2COC(c2ccccc2)C3)CC1 (centres undefined) | 7.1µM* | 2% | 2% | -2% | 14% | u | u
CNC(=O)C1(N2CCC[C@H]2C(=O)N2CCC(C)CC2)CCCCC1 | i | -2%[70.6 µM] | -11%[138 µM] | -11%[172 µM] | x | x | x
O=C(Nc1ccccc1-c1nc2ccccc2s1)c1cc(Cl)cc(Cl)c1 | x | x | x | x | 10% | 9% | 2%
Cc1ccc(-n2nc(C)c([C@@H]3C=C[C@@H](NC(=O)NCc4ccccc4)C3)c2C)cc1Cl | 7.9µM* | u | u | -23%[172 µM] | 19%[49.3 µM] | u | u
O=C(c1ccccc1F)N1CCn2c(nnc2-c2ccccc2)C1 | i | 0%[70.6 µM] | -22%[138 µM] | -16%[172 µM] | x | x | x
CN1CCCN(C(=O)Nc2ccc3c(c2)OCCO3)c2ccccc21 | 11µM* | -16% | u | -18% | 26% | u | u
CCN1C(=O)CCN(C(=O)COCCOC)CC12CCOCC2 | x | x | -13% | -5% | x | x | x
CC(=O)Nc1cccc(C(=O)N2CCC(n3cc(-c4nc(-c5ccccc5)no4)nn3)C2)c1 (centres undefined) | u | -16% | u | u | x | x | x
O=C(NCc1ccccc1)c1nc2sccn2c1-c1cccnc1 | x | x | u | -11%[172 µM] | x | x | x
Cc1ccc(C(=O)Nc2cccc(C(=O)O)c2)cc1 | x | x | x | x | 12µM* | 0.05µM* | 0.056µM*
COc1cccc(-c2nc3cnccn3c2NCCC(=O)N2CCCC(C)C2)c1 (centres undefined) | i | 4% | i | -10% | x | x | x
O=C(c1ccc(C(F)(F)F)cc1)N1CCCC2(C1)C(=NC1CCCC1)NC(=O)N2c1cc(F)cc(F)c1 (centres undefined) | x | x | -7% | -6% | x | x | x
CC(Cn1cccn1)Nc1ccc(-c2nc(-c3ccccc3F)no2)cn1 (centres undefined) | 3.5µM* | u | u | 45µM* | 15% | u | 9.9µM*
COc1cccc(CCC(=O)N2CCC(c3nc(C4CCOCC4)no3)C2)c1 (centres undefined) | i | -1% | -26% | u | x | x | x
SMILES | FLuc inh-1 | NPR1 antag | NIH3T3 tox | HEK cytotox | FLuc SDR -ATP | FLuc SDR ATP | FLuc inh-2
COCCNC(=O)c1cc(-c2ccsc2)nc2c1cnn2C | x | x | u | -9%[172 µM] | x | x | x
CCc1ccc(-c2nc(C3CC(=O)N(c4ccc(OC)cc4)C3)no2)cc1 (centres undefined) | i | -22% | u | u | x | x | x
Cc1cc(C(=O)N2CCC3(CC2)CC(CC(=O)NCc2ccccc2)CCO3)n[nH]1 (centres undefined) | i | 0% | i | 13% | x | x | x
Cc1ccc(-n2ncc3c(N4CCC(Cc5ccccc5)CC4)ncnc32)cc1 | x | x | x | x | 16% | 16% | -17%
O=C(Nc1ccccc1)C1CCN(C(=O)N2CC3CC(C2)[C@H]2CCCC(=O)N2C3)CC1 (some centres undefined) | i | -5% | -6% | -3% | 11% | 8% | 5%
Cc1ccc2nc(-c3cccc(NC(=O)CSc4ccc(Cl)cc4)c3)oc2c1 | x | x | x | x | 31% | 18% | u
O=C(c1ccc(F)cc1)N1CCn2c(nnc2C2CC2)C1 | i | 2%[70.6 µM] | -22%[138 µM] | -1%[172 µM] | 12%[49.3 µM] | 9%[49.3 µM] | 1%[49.3 µM]
Cc1ccc(CNC(=O)N2CC[C@@H]3COC(=O)N(Cc4ccccc4)[C@@H]3C2)cc1 | x | x | -31% | -14% | x | x | x
Cc1ccc(NC(=O)N2CCc3c(c4ccccc4n3C)C2)cc1 | u | -1% | u | u | x | x | x
CNC(=O)c1cc(C2CC2)nc2onc(C3CCCN(C(=O)c4cccc(Cl)c4)C3)c12 (centres undefined) | x | x | -29% | u | x | x | x
